In PubChem BioAssay AID602281 (The Scripps Research Institute Molecular Screening Center, 2012):
The whole screen tested about 360,000 compounds, of which about 2,900 (0.81%) were called active.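 Rule for the calls: active = inhibition above the mean inhibition across every tested compound plus 3 SD (cut at about 22% in these data); inactive = the rest.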 What follows is part of a selection rich in actives, with near analogues and random picks from the rest.

Molecular target: Perilipin-5 (Homo sapiens) + 1-acylglycerol-3-phosphate O-acyltransferase ABHD5 (Homo sapiens) (UniProt Q00G26+Q8WTS1)
Test: ABHD5-PLIN5 interaction inhibitors, primary screen, cell lysate, split luciferase complementation, luminescence (AID 602281);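 note: 0% = DMSO only wells and the 100% control is not disclosed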
Conditions: Split G. princeps luciferase complementation, 4 h, at 4 µM, active compounds read high

Perilipin-5 (Homo sapiens) + 1-acylglycerol-3-phosphate O-acyltransferase ABHD5 (Homo sapiens), sequence (Q00G26 whole entry, looked up): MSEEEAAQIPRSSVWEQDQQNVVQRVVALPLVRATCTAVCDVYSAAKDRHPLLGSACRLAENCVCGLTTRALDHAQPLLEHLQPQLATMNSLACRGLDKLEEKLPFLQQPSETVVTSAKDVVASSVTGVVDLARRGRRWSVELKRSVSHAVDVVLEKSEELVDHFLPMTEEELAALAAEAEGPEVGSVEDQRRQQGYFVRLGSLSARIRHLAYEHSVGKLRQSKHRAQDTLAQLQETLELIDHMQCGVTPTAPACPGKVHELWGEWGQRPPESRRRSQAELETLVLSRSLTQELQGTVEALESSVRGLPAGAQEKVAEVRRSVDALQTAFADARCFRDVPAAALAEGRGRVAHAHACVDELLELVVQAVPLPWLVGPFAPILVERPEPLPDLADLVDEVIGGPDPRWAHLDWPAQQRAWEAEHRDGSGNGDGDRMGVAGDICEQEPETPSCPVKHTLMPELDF
Perilipin-5 (Homo sapiens) + 1-acylglycerol-3-phosphate O-acyltransferase ABHD5 (Homo sapiens), sequence (Q8WTS1 whole entry, looked up): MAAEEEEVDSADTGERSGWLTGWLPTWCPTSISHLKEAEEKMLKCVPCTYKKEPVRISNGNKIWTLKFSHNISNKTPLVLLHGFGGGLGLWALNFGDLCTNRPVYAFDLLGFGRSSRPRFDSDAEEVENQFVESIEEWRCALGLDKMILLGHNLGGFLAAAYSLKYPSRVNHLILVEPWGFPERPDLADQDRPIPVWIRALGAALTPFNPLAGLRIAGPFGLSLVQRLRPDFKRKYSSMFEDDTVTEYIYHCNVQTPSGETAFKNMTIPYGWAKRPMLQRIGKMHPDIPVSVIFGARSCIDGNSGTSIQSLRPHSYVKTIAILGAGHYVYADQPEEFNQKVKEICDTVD

Structure (SMILES) | inhibition
CC1(OC(=O)C2CCCC2)C(=O)C=C2C=C(c3ccc(C#N)cc3)OC=C2C1=O (centres undefined) | 22.6% (active)
CCc1ccc(C(=O)CSc2nnc(C)c(=O)[nH]2)cc1 | -3.63% (inactive)
CCN(CC(=O)Nc1c(F)cccc1F)C(=O)c1ccc(S(=O)(=O)N2CCCCC2)cc1 | 0.66% (inactive)
COC(=O)[C@@H]1C[C@@]2(O)[C@H](O)[C@H](O)[C@H](O)C[C@H]2N1Cc1ccc(C(C)(C)C)cc1 | 6.53% (inactive)
COc1cc(/C=C/CO)cc(OC)c1O[C@@H]1O[C@H](CO)[C@@H](O)[C@H](O)[C@H]1O | -1.15% (inactive)
Cc1cc(O)ccc1-c1cc(C(=O)NCc2cc(C(F)(F)F)cc(C(F)(F)F)c2)[nH]n1 | -13.6% (inactive)
O=S(=O)(c1ccc2ccccc2c1)N1CCN(S(=O)(=O)N2CCOCC2)CC1 | -1.34% (inactive)
Cn1c(CCC(=O)OCC(=O)NCc2ccccc2Cl)nc(=O)c2ccccc21 | 2.53% (inactive)
Cc1c(C)c2c(OCC(=O)N[C@@H](C(=O)O)c3ccccc3)cc3c(c2oc1=O)CCC(C)(C)O3 | 9.96% (inactive)
Cc1ccnc(NC(=O)c2ccc(Cl)c([N+](=O)[O-])c2)c1 | 5.06% (inactive)
CCOc1ccc2nc(Cl)c(C3CC(c4ccccc4)=NN3C(=O)c3cccs3)cc2c1 (centres undefined) | -5.74% (inactive)
COc1cccc(C(CC(=O)NCCN2CCOCC2)NS(=O)(=O)c2ccc(C)cc2)c1OC (centres undefined) | 9.39% (inactive)
O=C(C1CCCO1)N1CCN(C(=O)C23CC4CC(CC(C4)C2)C3)CC1 (centres undefined) | 0.93% (inactive)
Cc1cc(C)nc(NS(=O)(=O)c2ccc(N3C(=O)C4CCCCC4C3=O)cc2)n1 (centres undefined) | -6.56% (inactive)
c1ccc(-n2cccc2)c(N2CCCCC2)c1 | -0.7% (inactive)
CC(Sc1nncs1)C(=O)NCc1ccc2c(c1)OCO2 (centres undefined) | -10.2% (inactive)
COc1ccc(/C=C/C(=O)c2ccc(NS(=O)(=O)c3ccc(C)cc3)cc2)cc1O | 46% (active)
C=CCC[C@H](CCCCC)OC(=O)/C=C/[C@H](O)[C@@H](O)C[C@@H](O)CC=C | -7.52% (inactive)
Fc1cccc(Cc2c(-c3cccc(Cl)c3)nc3ccc(Br)cn23)c1 | -8.3% (inactive)
CCC(C(=O)Nc1c(C)cccc1C)n1c(-c2cc(C)cs2)nc2ccccc21 (centres undefined) | -1.93% (inactive)
COc1cc(N2C(=O)c3ccccc3C2=O)c(Cl)cc1C(=O)OCC(=O)N1CCOCC1 | -1.51% (inactive)
Cc1nc(-c2ccccc2)sc1C(=O)/C=C/c1ccccc1 | 36% (active)
O=C(Cc1ccccn1)c1ccc(O)cc1O | -1.78% (inactive)
COc1ccc(CNC(=O)C(c2ccc(O)cc2)N(Cc2ccco2)C(=O)c2snc(C(N)=O)c2N)cc1 (centres undefined) | -11.3% (inactive)

Structure (SMILES) | inhibition
COC(=O)C1(C)NC(c2ccc(C)cc2)C2C(=O)N(c3ccc(F)cc3)C(=O)C21 (centres undefined) | 4.79% (inactive)
CC1CSc2nnc(CCc3ccccc3)n21 (centres undefined) | 0.6% (inactive)
CSc1nnc(NC(=O)c2nc(S(=O)(=O)Cc3ccc(C)cc3)ncc2Cl)s1 | 32.5% (active)
COc1ccc2sc(-c3ccccc3OC)c(-c3ccc(OCCN4CCCC4)cc3)c2c1 | 25.4% (active)
O=C(C(Cc1ccccc1)n1cccc1)N1CCN(C2CCCCC2)CC1 (centres undefined) | 5.03% (inactive)
Cc1cccc(C)c1NC(=O)CN1C(=O)C(C)Oc2ccccc21 (centres undefined) | -5.51% (inactive)
COC(=O)COc1cccc2c(=O)n(CC(=O)NCc3ccccc3)ccc12 | -4.9% (inactive)
O=C(COC(=O)c1ccc(F)c(S(=O)(=O)N2CCOCC2)c1)NCc1ccc2c(c1)OCO2 | 2.94% (inactive)
CCN1C(=O)/C(=C2\SC(N3CCCCC3)=NC2=O)c2ccccc21 | -2.55% (inactive)
O=c1[nH][nH]c2c1[C@H](c1ccc(Cl)cc1)O[C@H](CCc1ccccc1)C2 | 29.6% (active)
COc1ccc(/C(O)=C2/C(=O)C(=O)N(c3nc(C)c(C)s3)C2c2ccco2)cc1 (centres undefined) | 6.99% (inactive)
CCS(=O)(=O)Nc1ccc(C(=O)NCCSc2ccccc2)cc1 | -5.43% (inactive)
CC(=O)Nc1ccc(C(=O)/C=C/c2ccc[nH]2)cc1 | 11.6% (inactive)
O=C1/C(=C\c2ccc(O)cc2)CCC1CNc1ccc(Cl)cc1 (centres undefined) | 23.7% (active)
c1ccc(-c2c[nH]c(-c3ccccc3)c2)cc1 | -5.36% (inactive)
O=C(NNS(=O)(=O)c1ccc(F)cc1)c1cnccn1 | -1.88% (inactive)
O=C(C(=O)N1CCc2ccccc2C1)c1c[nH]c2ccccc12 | 0.81% (inactive)
COc1ccccc1CNS(=O)(=O)c1cc(C(=O)NCc2ccccn2)c(Cl)cc1Cl | 2.36% (inactive)
Cc1ccc(C2=NN(C(=O)CSc3nc(N)cc(N)n3)C(c3ccco3)C2)cc1 (centres undefined) | 12.7% (inactive)
Cc1cc(C)cc(N)c1 | -4.69% (inactive)
OCCCC1CCCCN1Cc1nc(Cc2ccccc2Cl)no1 (centres undefined) | 0.62% (inactive)
C[C@@H](CN1CCC[C@H]1CN1C(N)=NC[C@@H]1Cc1ccccc1)N1C[C@@H](Cc2ccccc2)N(CCCC2CCCC2)C1=N | 34.8% (active)
COC(=O)[C@@]12C[C@@H](CC(=O)N3CCC(c4ccccc4)CC3)C(=O)N(Cc3ccccc3)C1=CCC(C)(C)C2 | 4.36% (inactive)
COC(=O)Cc1ccc(N(Cc2ccccc2F)S(=O)(=O)c2ccc(Br)cc2)cc1 | 0.04% (inactive)

Structure (SMILES) | inhibition
CCn1c(SCC(=O)Nc2cc(C)ccc2C)nnc1-c1cnccn1 | 7.43% (inactive)
Cc1cc(NC(=O)COC(=O)COc2ccc(Cl)cc2C)c([N+](=O)[O-])cc1C | 4.5% (inactive)
CC(C)NC(=S)N1CCN(S(C)(=O)=O)CC1 | -5.54% (inactive)
CCCCOC(=O)CNc1nnc(SCC(=O)OCC)[nH]c1=O | 55.4% (active)
O=C(NNC(=O)c1ccc(Cl)cc1Cl)c1cccs1 | 3.54% (inactive)
COc1cccc(NCCC(=O)c2cccc([N+](=O)[O-])c2)c1 | -2.37% (inactive)
CC(=O)Nc1ccc(NC(=O)CC2CCCC2)cc1 | 1.52% (inactive)
COc1ccc(C(=O)/C=C/c2cccnc2)c(OC)c1 | 22.4% (active)
CC1(Oc2ccccc2-c2ccno2)CCN(Cc2ccc(-c3ccccc3)o2)C1 (centres undefined) | 24.9% (active)
O=C(NCC(=O)N(Cc1cccs1)C(C(=O)NC1CCCCC1)c1ccco1)c1cccs1 (centres undefined) | -12.1% (inactive)
O=C(COC(=O)CN1C(=O)C2CCCCC2C1=O)Nc1ccc(F)c(F)c1F (centres undefined) | -2.34% (inactive)
CCN(CCCNC(=O)c1ccc2c(c1)NC(=O)CN2C)c1cccc(C)c1 | 76.6% (active)
Cc1ccc(SC(C)C(=O)NCc2ccc(F)cc2)cc1 (centres undefined) | -1.06% (inactive)
Oc1c(C(c2ccco2)N2CCC3(CC2)OCCO3)sc2ncnn12 (centres undefined) | 12.2% (inactive)
O=C(NNC(=O)c1ccc(Cl)nc1)c1ccc(Br)cc1 | -5.62% (inactive)
O=C(NC1=CC(=O)c2ccccc2C1=O)c1ccccc1 | 84.6% (active)
O=C(c1ccc2c(c1)C(=O)N(c1ccc(Cl)cc1)C2=O)N1CCN(c2ccccn2)CC1 | 0.95% (inactive)
CSCCC(C(=O)NC(C)(C)C)n1c(-c2ccccc2)nc2ccccc21 (centres undefined) | -13.8% (inactive)
COc1cc2c(C(=O)N(C)c3cc(Cl)ccc3OC)cn(C)c(=O)c2cc1OC | -8.81% (inactive)
CCc1nnc(NC(=O)C2CC(=O)N(c3ccc4c(c3)OCCO4)C2)s1 (centres undefined) | -9.44% (inactive)
NC(=O)COc1ccc(C23CC4CC(CC(C4)C2)C3)cc1 | -7.75% (inactive)
Cc1cccc(NS(=O)(=O)c2ccc(C)c(C(=O)NCc3cccnc3)c2)c1 | 3.74% (inactive)
Cc1ccc2c(c1)N(CC(=O)N1CCC(C)CC1)C(=O)c1cccnc1O2 | -5.07% (inactive)
O=C(N[C@H]1C/C=C\C(c2cccc(F)c2)N(Cc2ccccc2)C(=O)C1)OCC1c2ccccc2-c2ccccc21 (some centres undefined) | -1.93% (inactive)

Structure (SMILES) | inhibition
Cc1[nH]c(=O)c(C(=O)/C=C/c2ccccc2)c2c1CCCC2 | 32.6% (active)
COc1cc(/C=C(\C#N)C(=O)Nc2ccc3ccccc3c2)c([N+](=O)[O-])cc1OC | -3.38% (inactive)
CC1=C(C(=O)N2CCOCC2)CC(CC(=O)NCc2ccco2)C(=O)N1Cc1ccc(F)cc1 (centres undefined) | 5.09% (inactive)
C[C@@H]1C[C@@H]2O[C@H]2/C=C\C=C\C(=O)Cc2c(Cl)c(O)cc(O)c2C(=O)O1 | 27.7% (active)
CN(C)c1cccc(C(=O)N2CCC(n3nccc3NC(=O)C3CCOC3)CC2)c1 (centres undefined) | -0.66% (inactive)
O=C(c1c(F)cccc1F)N1CCN(S(=O)(=O)c2ccc3c(c2)OCCO3)CC1 | -12.9% (inactive)
O=C(CCl)Nc1ccc(Sc2ccc(NC(=O)CCl)cc2)cc1 | 28.2% (active)
Cc1cccc(NC(=O)c2nc(S(=O)(=O)Cc3ccccc3)ncc2Cl)c1 | 72.4% (active)
Cc1ccc(C(c2sc3nc(C)nn3c2O)N2CCN(c3ccccc3)CC2)cc1 (centres undefined) | 2.33% (inactive)
CC[C@H](C)C(=O)N[C@H]1CCCN1C(=O)/C=C/c1ccccc1 | 1.82% (inactive)
COc1ccc(C(C(=O)NCc2ccccc2)N(Cc2cccs2)C(=O)c2cnccn2)cc1 (centres undefined) | -0.58% (inactive)
O=C(Nc1ccccc1Cl)NC1(C(=O)N2CCOCC2)CCCCC1 | -0.52% (inactive)
CCCCC(=O)N/N=C(\C)CC(=O)Nc1cc(Cl)ccc1OC | 22.2% (active)
COC(=O)C1(C)NC(c2ccc(F)cc2)C2C(=O)N(c3ccccc3)C(=O)C21 (centres undefined) | -0.78% (inactive)
O=C(c1cc2sccc2n1Cc1ccc(F)cc1)N1CCc2ccccc21 | -4.45% (inactive)
CCOc1ccc(N(CC(=O)NCCc2ccc(OC)cc2)S(C)(=O)=O)cc1 | -0.93% (inactive)
Cc1cccc(C)c1NC(=O)N1CC(C)OC(C)C1 (centres undefined) | 5.67% (inactive)
COc1ccc(CNC(=O)c2c[nH]c3c(OC)cc(OC)cc3c2=O)cc1 | -1.89% (inactive)
C#CCOCCOCCOCCNc1nc(N2CCN(C(=O)CCCCCCCCCCNC(=O)Cn3cc(CCCCCN)nn3)CC2)nc(N2CCN(C(=O)CCCCCCCCCCNC(=O)[C@H](CO)n3cc(CCCSC)nn3)CC2)n1 | 44% (active)
C=CCN(c1ccc(C(N)=O)cc1)S(C)(=O)=O | 0.17% (inactive)
O=C(Cn1nc(CNc2ccc(Cl)cc2)[n+]2c1CCCCC2)c1ccc(Cl)cc1 | 28.2% (active)
Brc1ccc(-c2nn[nH]n2)cc1 | -0.33% (inactive)
